The text below walks through data of paper PMC7862700, “An all-to-all approach to the identification of sequence-specific readers for epigenetic DNA modifications on cytosine”.

Assay in all cases: DAPPL (digital affinity profiling via proximity ligation, sequencing); 10 mM Tris-HCl pH 7.5, 50 mM NaCl, 1 mM DTT, 4% glycerol, room temperature, 30 min; GST-TFs on glutathione beads, 16-mer random dsDNA library, 0.1% formaldehyde crosslink after washing; high values mean tight binding
One assay deals with T1, FLI1 (Homo sapiens, UniProt Q01543 1-452).
T1 sequence: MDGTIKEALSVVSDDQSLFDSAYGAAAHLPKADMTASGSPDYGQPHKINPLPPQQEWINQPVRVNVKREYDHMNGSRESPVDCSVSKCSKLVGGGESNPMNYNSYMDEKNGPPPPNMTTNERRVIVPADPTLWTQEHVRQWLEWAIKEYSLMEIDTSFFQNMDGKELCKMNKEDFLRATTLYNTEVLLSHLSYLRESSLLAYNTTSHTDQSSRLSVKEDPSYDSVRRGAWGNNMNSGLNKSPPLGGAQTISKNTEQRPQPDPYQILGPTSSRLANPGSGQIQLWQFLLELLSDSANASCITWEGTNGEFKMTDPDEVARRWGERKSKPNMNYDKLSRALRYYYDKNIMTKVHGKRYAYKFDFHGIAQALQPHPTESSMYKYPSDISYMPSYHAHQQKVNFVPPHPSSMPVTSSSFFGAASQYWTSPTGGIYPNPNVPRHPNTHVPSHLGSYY
Conditions: protein: recombinant; tags: N-terminal GST; dsDNA, one strand shown. The gist of the method:
(§1)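 In yeast, human transcription factors were expressed with a GST fusion, then pulled down on glutathione beads and given DNA barcodes. Pooled with a tag-only sample, they were exposed to 200 nmole of a 16-mer random double-stranded DNA library (Tris/NaCl/DTT/glycerol buffer, room temperature, 30 min), washed, crosslinked with 0.1% formaldehyde, proximity-ligated using BsaI/T4 ligase for 1 h at 37 °C, PCR-amplified and read on an Illumina NextSeq500. Each hexamer's frequency of reads for a factor, divided by the matching frequency for the tag-only sample, gives the binding signal.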

The next assay has as its target T2, ELK1 (Homo sapiens, UniProt P19419 1-428).
T2 sequence: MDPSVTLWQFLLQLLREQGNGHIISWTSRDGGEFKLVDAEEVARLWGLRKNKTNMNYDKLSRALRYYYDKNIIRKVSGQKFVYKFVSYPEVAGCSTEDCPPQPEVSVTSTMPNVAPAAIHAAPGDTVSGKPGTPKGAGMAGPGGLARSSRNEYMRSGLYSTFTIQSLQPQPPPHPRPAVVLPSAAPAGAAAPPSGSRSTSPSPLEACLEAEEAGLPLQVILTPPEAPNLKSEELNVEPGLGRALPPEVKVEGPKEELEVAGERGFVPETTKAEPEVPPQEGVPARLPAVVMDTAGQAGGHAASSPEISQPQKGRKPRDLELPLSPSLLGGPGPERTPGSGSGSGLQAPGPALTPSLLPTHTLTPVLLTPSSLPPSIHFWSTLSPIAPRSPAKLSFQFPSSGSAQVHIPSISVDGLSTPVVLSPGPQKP
To be noted: protein: recombinant; tags: N-terminal GST; dsDNA, one strand shown. The gist of the method: as §1

Another assay deals with T3, GABPA (Homo sapiens, UniProt Q06546 1-454).
T3 sequence: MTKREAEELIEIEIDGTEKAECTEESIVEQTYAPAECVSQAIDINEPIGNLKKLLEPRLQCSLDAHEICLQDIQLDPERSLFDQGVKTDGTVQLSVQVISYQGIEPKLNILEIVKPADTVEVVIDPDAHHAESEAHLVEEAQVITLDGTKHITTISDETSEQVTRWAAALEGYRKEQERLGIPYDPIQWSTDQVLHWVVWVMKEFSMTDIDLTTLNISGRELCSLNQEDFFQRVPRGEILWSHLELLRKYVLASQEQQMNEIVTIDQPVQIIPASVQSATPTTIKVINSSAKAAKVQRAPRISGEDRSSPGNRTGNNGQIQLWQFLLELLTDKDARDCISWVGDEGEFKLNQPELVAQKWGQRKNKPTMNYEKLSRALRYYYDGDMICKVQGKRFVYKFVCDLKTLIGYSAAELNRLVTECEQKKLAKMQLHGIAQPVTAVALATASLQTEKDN
Conditions: protein: recombinant; tags: N-terminal GST; dsDNA, one strand shown. The gist of the method: as §1

The target in the next assay is T4, ERG (Homo sapiens, UniProt P11308 1-479).
T4 sequence: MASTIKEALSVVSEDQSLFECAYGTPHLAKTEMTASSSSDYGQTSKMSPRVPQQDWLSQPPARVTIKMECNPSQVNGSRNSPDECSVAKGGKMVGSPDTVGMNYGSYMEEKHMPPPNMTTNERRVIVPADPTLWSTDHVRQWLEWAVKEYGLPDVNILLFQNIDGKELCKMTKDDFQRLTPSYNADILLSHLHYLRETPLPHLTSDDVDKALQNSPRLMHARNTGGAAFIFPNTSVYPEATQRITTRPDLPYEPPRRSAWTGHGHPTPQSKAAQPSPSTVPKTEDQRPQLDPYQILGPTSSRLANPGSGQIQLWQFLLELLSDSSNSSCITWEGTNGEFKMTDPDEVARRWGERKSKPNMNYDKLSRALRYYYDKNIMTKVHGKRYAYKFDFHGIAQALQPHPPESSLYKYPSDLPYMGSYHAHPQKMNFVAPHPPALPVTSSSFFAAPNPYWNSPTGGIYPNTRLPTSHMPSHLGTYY
Conditions: protein: recombinant; tags: N-terminal GST; dsDNA, one strand shown. The gist of the method: as §1

A further assay deals with ELF1 (Homo sapiens, UniProt P32519 1-619). To be noted: protein: recombinant; tags: N-terminal GST; dsDNA, one strand shown. The gist of the method: as §1
Another assay deals with T5, EHF (Homo sapiens, UniProt Q9NZC4 1-300).
T5 sequence: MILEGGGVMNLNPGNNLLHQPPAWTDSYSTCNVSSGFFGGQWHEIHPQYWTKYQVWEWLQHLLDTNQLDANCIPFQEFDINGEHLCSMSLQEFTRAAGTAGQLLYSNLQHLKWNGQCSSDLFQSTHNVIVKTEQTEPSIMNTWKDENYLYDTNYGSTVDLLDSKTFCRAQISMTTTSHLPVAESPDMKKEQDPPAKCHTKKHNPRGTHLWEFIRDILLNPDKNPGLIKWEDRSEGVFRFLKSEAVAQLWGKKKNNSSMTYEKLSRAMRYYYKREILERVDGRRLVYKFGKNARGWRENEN
To be noted: protein: recombinant; tags: N-terminal GST; dsDNA, one strand shown. The gist of the method:
as §1

A further assay concerns the target SPI1 (Homo sapiens, UniProt P17947 1-270). To be noted: protein: recombinant; tags: N-terminal GST; dsDNA, one strand shown. The gist of the method: as §1
The next assay deals with SPIB (Homo sapiens, UniProt Q01892 1-262). To be noted: protein: recombinant; tags: N-terminal GST; dsDNA, one strand shown. The gist of the method:
as §1

Another assay deals with T6, ELK3 (Homo sapiens, UniProt P41970 1-407).
T6 sequence: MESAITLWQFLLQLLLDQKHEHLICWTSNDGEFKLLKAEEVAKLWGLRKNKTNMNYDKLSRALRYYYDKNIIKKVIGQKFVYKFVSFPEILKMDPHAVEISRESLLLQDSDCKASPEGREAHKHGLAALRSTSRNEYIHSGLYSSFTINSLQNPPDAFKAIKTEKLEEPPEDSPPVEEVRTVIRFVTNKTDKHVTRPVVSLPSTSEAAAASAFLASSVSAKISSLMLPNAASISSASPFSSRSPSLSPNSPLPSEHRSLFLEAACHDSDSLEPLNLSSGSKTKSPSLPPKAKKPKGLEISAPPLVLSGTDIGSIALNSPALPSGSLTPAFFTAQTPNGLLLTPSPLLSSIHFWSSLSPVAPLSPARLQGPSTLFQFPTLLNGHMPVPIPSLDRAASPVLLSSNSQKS
To be noted: protein: recombinant; tags: N-terminal GST; dsDNA, one strand shown. The gist of the method:
as §1

The target of a further assay is T7, FEV (Homo sapiens, UniProt Q99581 1-238).
T7 sequence: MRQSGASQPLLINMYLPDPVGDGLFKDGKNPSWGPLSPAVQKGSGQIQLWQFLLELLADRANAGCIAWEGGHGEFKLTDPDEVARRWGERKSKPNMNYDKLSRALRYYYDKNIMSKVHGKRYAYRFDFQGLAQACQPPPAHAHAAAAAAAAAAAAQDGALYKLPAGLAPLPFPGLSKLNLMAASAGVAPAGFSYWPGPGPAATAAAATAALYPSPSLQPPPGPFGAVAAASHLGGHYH
To be noted: protein: recombinant; tags: N-terminal GST; dsDNA, one strand shown. The gist of the method: as §1

For another assay, the target named is ETV5 (Homo sapiens, UniProt P41161 1-510). Conditions: protein: recombinant; tags: N-terminal GST; dsDNA, one strand shown. The gist of the method:
as §1

In the next assay the target is HSF1 (Homo sapiens, UniProt Q00613 1-529). To be noted: protein: recombinant; tags: N-terminal GST; chain copies: 3; dsDNA, one strand shown. The gist of the method: as §1
For the next assay, the target named is T8, SPIC (Homo sapiens, UniProt Q8N5J4 1-248).
T8 sequence: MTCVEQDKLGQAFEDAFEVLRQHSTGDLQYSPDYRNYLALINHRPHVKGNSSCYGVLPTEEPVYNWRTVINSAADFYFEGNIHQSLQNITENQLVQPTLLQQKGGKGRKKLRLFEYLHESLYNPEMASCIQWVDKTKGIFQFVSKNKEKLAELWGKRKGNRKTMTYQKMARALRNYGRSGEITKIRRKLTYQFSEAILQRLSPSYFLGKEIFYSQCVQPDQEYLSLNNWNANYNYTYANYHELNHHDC
Conditions: protein: recombinant; tags: N-terminal GST; dsDNA, one strand shown. The gist of the method: as §1

A further assay concerns the target ELF4 (Homo sapiens, UniProt Q99607 1-663). To be noted: protein: recombinant; tags: N-terminal GST; dsDNA, one strand shown. The gist of the method:
as §1

In a further assay the target is T9, ELK4 (Homo sapiens, UniProt P28324-2 1-405).
T9 sequence: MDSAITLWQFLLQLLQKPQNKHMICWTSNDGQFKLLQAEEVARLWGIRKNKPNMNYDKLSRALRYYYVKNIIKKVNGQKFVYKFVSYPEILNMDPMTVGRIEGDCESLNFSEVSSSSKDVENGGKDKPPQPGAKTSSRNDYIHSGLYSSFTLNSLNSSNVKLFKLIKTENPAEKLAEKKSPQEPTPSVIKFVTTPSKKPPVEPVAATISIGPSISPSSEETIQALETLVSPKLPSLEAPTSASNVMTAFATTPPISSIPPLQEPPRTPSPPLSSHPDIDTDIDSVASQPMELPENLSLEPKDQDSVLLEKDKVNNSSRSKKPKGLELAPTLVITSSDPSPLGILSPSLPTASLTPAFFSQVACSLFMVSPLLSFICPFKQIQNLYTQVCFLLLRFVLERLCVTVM
To be noted: protein: recombinant; tags: N-terminal GST; dsDNA, one strand shown. The gist of the method: as §1

The next assay concerns the target T10, ETV2 (Homo sapiens, UniProt O00321 1-342).
T10 sequence: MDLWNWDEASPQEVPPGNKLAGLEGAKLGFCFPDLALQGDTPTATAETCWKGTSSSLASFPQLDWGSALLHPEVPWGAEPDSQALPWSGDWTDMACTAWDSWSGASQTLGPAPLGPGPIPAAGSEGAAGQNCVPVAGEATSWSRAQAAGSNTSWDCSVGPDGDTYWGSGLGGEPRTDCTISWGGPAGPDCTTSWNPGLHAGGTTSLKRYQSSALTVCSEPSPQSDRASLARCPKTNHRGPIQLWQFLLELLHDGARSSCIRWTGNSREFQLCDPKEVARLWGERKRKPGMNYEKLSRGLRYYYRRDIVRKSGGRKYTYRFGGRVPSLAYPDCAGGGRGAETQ
To be noted: protein: recombinant; tags: N-terminal GST; dsDNA, one strand shown. The gist of the method:
as §1

In a further assay the target is T11, ELF3 (Homo sapiens, UniProt P78545 1-371).
T11 sequence: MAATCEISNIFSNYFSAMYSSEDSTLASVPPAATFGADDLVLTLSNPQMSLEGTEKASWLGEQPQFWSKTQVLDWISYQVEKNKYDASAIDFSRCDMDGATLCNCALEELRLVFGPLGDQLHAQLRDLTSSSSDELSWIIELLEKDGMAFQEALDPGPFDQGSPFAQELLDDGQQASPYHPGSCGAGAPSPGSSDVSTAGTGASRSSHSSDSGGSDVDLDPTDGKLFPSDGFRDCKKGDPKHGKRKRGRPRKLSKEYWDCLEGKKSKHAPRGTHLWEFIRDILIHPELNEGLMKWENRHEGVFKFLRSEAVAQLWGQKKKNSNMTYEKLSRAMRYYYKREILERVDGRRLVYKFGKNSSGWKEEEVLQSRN
Conditions: protein: recombinant; tags: N-terminal GST; dsDNA, one strand shown. The gist of the method:
as §1

Another assay concerns the target CRX (Homo sapiens, UniProt O43186 1-299). To be noted: protein: recombinant; tags: N-terminal GST; dsDNA, one strand shown. The gist of the method:
as §1

Another assay deals with ETV1 (Homo sapiens, UniProt P50549 1-477). To be noted: protein: recombinant; tags: N-terminal GST; dsDNA, one strand shown. The gist of the method: as §1
Chain of ETV1 (P50549 whole entry): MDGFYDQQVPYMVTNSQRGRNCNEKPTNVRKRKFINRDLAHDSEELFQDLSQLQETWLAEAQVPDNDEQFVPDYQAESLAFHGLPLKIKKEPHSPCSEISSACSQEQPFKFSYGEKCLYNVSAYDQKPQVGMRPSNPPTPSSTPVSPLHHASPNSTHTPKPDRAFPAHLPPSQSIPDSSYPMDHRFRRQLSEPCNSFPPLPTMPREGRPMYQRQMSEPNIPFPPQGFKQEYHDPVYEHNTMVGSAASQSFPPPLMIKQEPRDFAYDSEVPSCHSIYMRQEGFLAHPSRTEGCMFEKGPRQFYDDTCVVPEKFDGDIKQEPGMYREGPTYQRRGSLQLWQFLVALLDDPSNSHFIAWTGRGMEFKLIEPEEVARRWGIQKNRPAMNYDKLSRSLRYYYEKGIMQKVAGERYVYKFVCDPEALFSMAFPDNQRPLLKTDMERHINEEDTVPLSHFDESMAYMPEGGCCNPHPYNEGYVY

Chain of ETV5 (P41161 whole entry): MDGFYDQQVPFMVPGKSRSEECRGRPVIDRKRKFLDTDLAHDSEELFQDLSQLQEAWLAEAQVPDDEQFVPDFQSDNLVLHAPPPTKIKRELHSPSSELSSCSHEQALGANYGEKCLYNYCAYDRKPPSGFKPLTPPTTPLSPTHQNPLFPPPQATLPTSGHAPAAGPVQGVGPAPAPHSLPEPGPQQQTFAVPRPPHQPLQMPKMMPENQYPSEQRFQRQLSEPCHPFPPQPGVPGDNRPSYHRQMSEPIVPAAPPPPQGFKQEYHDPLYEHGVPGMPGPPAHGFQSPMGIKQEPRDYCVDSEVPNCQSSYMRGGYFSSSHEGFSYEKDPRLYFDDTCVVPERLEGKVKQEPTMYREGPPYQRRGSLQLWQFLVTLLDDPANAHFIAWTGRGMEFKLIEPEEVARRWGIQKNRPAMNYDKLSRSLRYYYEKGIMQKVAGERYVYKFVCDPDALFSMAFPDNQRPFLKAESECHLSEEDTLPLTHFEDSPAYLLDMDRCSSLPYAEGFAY
Chain of ELF1 (P32519 whole entry): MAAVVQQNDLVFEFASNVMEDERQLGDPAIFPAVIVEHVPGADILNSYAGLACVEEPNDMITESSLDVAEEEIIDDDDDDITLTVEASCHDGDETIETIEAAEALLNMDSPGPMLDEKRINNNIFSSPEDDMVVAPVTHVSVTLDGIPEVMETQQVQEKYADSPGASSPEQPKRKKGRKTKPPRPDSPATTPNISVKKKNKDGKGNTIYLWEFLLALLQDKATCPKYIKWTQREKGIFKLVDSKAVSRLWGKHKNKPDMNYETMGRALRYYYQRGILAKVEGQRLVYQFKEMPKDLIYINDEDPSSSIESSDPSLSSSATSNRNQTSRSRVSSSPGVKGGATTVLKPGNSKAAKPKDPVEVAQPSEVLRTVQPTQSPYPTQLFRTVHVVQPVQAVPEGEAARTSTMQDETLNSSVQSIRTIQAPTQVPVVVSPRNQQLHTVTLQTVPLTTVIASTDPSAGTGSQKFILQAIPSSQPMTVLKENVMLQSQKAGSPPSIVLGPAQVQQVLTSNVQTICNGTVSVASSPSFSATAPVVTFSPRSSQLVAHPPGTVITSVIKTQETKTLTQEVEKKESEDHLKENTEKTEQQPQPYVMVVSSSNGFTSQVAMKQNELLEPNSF
Chain of ELF4 (Q99607 whole entry): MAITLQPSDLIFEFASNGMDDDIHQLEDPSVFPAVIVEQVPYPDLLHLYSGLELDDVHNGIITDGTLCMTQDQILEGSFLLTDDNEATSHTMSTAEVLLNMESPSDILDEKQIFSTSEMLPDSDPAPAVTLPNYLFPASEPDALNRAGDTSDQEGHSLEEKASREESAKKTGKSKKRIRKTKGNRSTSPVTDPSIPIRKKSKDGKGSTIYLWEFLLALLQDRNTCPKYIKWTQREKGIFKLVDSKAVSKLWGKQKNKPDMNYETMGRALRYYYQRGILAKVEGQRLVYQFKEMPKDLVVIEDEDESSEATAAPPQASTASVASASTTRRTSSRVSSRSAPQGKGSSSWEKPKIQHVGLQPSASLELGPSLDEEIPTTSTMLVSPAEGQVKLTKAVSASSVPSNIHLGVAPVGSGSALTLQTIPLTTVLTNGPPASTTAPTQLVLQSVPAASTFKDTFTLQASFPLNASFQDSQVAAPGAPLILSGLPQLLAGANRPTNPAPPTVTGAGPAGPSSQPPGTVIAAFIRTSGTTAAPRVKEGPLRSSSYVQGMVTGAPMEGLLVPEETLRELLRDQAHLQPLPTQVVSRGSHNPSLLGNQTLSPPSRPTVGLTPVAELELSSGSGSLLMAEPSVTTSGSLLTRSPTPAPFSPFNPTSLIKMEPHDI
Chain of CRX (O43186 whole entry): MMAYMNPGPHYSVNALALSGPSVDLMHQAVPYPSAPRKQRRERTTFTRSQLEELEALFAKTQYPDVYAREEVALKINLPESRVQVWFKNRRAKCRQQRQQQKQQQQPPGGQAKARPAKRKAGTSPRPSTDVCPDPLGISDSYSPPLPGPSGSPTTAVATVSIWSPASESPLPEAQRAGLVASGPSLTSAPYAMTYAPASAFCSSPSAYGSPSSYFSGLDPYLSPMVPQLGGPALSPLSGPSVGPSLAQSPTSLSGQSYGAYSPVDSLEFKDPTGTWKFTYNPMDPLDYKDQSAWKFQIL
Chain of SPIB (Q01892 whole entry): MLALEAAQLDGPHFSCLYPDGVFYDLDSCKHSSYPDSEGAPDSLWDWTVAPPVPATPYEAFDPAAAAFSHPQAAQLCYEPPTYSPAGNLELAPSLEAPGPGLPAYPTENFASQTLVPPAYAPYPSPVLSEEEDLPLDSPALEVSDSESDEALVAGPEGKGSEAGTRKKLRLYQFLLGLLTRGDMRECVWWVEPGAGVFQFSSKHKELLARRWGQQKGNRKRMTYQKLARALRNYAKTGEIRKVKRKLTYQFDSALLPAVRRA
Chain of HSF1 (Q00613 whole entry): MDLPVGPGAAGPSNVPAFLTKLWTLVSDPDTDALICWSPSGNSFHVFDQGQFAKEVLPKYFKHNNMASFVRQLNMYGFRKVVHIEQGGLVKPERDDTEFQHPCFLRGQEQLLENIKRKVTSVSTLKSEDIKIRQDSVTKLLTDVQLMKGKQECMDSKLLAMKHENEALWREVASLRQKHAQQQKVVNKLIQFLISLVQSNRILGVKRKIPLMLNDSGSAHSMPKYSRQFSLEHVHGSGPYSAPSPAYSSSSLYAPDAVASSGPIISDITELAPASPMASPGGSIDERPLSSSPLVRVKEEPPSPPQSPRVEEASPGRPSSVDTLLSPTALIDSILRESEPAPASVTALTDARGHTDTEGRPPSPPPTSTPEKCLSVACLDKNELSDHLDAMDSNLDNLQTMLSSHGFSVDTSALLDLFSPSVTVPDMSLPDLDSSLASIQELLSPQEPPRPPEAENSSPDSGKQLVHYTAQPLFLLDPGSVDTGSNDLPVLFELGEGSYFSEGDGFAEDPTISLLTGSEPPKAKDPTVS

In the case of CAACTC, the binding signal is 1.37 fold enrichment (6-mer frequency, TF over GST control) with FLI1; 1.23 fold enrichment (6-mer frequency, TF over GST control) with ELK1; 1.3 fold enrichment (6-mer frequency, TF over GST control) with GABPA; 1.28 fold enrichment (6-mer frequency, TF over GST control) in the assay with ERG; 1.34 fold enrichment (6-mer frequency, TF over GST control) in the assay with ELF1; 1.19 fold enrichment (6-mer frequency, TF over GST control) in the assay with EHF. Also, the binding signal in the assay with SPI1 is 1.31 fold enrichment (6-mer frequency, TF over GST control); in the assay with SPIB, 1.22 fold enrichment (6-mer frequency, TF over GST control); with ELK3, 1.3 fold enrichment (6-mer frequency, TF over GST control); in the assay with FEV it was 1.23 fold enrichment (6-mer frequency, TF over GST control); with ETV5, 1.22 fold enrichment (6-mer frequency, TF over GST control); in the assay with HSF1, 1.12 fold enrichment (6-mer frequency, TF over GST control). The binding signal was 1.33 fold enrichment (6-mer frequency, TF over GST control) with SPIC; 1.27 fold enrichment (6-mer frequency, TF over GST control) with ELF4; 1.2 fold enrichment (6-mer frequency, TF over GST control) with ELK4; 1.3 fold enrichment (6-mer frequency, TF over GST control) with ETV2; 1.24 fold enrichment (6-mer frequency, TF over GST control) with ELF3; 1.01 fold enrichment (6-mer frequency, TF over GST control) with CRX. In the assay with ETV1, the binding signal was 1.18 fold enrichment (6-mer frequency, TF over GST control).
